In PubChem BioAssay (NCI) one finds growth data, which are given here for 13 compounds.

Experiment in all cases: NCI-60 one-dose screen, 48 h (100 = growth as untreated, 0 = no growth, -100 = all killed)
One experiment concerns SK-MEL-2 melanoma. To be noted: 10 µM unless noted.
Another experiment has as its system EKVX NSCLC. To be noted: 10 µM unless noted.
Another experiment deals with SN12C renal. Particulars: 10 µM unless noted.
The subject of a further experiment is TK-10 renal.
The subject of the next experiment is ACHN renal. To be noted: 10 µM unless noted.
The next experiment has as its system A498 renal. Particulars: 10 µM unless noted.
For the next experiment, the system named is CCRF-CEM leukemia. Particulars: 10 µM unless noted.
A further experiment has as its system MOLT-4 leukemia. To be noted: 10 µM unless noted.
For a further experiment, the system named is UO-31 renal. To be noted: 10 µM unless noted.
The test system of a further experiment is CAKI-1 renal. Particulars: 10 µM unless noted.

Where “and” joins values, the source holds several entries; their conditions need not be identical. Equal entries are not always repeated. About 83,000 compounds went through this panel and 20% of them were active in at least one assay; those are over-represented in the sample as a whole.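 Results are percent growth after 48 hours of single-concentration exposure. 100 means growth as in untreated cells, lower positive values show inhibition; negative values down to -100 show cell death.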 Calls of active or inactive are those of the source. Rule for the calls: active = growth percent below 10; inactive = the rest.

For the compound `O=C1Cc2ccccc2C(=O)N1`, the growth in the experiment with SK-MEL-2 melanoma is 92.4% (inactive); in the experiment on EKVX NSCLC it was 99.2% (inactive); in the experiment with SN12C renal, 96.7% (inactive); in the experiment on TK-10 renal (10 µM unless noted), 91% (inactive); in the experiment on ACHN renal, 82.1% (inactive); with A498 renal, 103% (inactive). Also, the growth with CCRF-CEM leukemia is 41.1% (inactive); in the experiment with MOLT-4 leukemia it was 69.8% (inactive).

On to `OCc1cccc(F)c1`, for which the growth is 2.28% (active) in the experiment with SK-MEL-2 melanoma; 106% (inactive) in the experiment on EKVX NSCLC; 83.6% (inactive) in the experiment with SN12C renal; 75.1% (inactive) in the experiment on UO-31 renal; 96.5% (inactive) with TK-10 renal (10 µM unless noted); 111% (inactive) with A498 renal. The growth in the experiment on CCRF-CEM leukemia was 103% (inactive); in the experiment on MOLT-4 leukemia, 83.5% (inactive).

For `CCOC(=O)CN1CCC(C(=O)OCC)CC1`, the growth in the experiment on SK-MEL-2 melanoma was 111% (inactive); in the experiment on EKVX NSCLC it was 127% (inactive); in the experiment on SN12C renal it was 99.7% (inactive); in the experiment on TK-10 renal (10 µM unless noted), 106% (inactive); in the experiment with CAKI-1 renal, 116% (inactive); in the experiment with A498 renal it was 91.5% (inactive). Besides, the results for the growth with CCRF-CEM leukemia and with MOLT-4 leukemia were 89.5% (inactive) and 106% (inactive), respectively.

Regarding `O=c1[nH]c(=O)c2[nH]c(=O)[nH]c2[nH]1`, the growth in the experiment with SK-MEL-2 melanoma is 137% (inactive); in the experiment on EKVX NSCLC, 88.6% (inactive); in the experiment with SN12C renal, 99.7% (inactive); with TK-10 renal (10 µM unless noted), 92.1% (inactive); with ACHN renal, 101% (inactive); in the experiment on A498 renal, 73.9% (inactive). Further, the figures for the growth in the experiment with CCRF-CEM leukemia and in the experiment on MOLT-4 leukemia were 114% (inactive) and 113% (inactive), respectively.

Consider `O=C(NC(CSSCC(NC(=O)OCc1ccccc1)C(=O)O)C(=O)O)OCc1ccccc1` (stereo unspecified), for which the growth is 95.4% (inactive) and 102% (inactive) with SK-MEL-2 melanoma; 94.8% (inactive) in the experiment on EKVX NSCLC; 83.3% (inactive) and 105% (inactive) with SN12C renal; 59.4% (inactive) in the experiment with TK-10 renal (10 µM unless noted); 72.1% (inactive) and 99.3% (inactive) in the experiment with CAKI-1 renal; 68.2% (inactive) and 99% (inactive) in the experiment with A498 renal. Moreover, the growth in the experiment with CCRF-CEM leukemia was 87.3% (inactive); with MOLT-4 leukemia, 52.1% (inactive) and 82% (inactive).

As to `COc1ccc(CCN=Cc2ccc(Cl)cc2)cc1OC`, the growth is 98.4% (inactive) with SK-MEL-2 melanoma; 111% (inactive) in the experiment on EKVX NSCLC; 99.5% (inactive) in the experiment on SN12C renal; 107% (inactive) with TK-10 renal (10 µM unless noted); 106% (inactive) in the experiment with ACHN renal; 101% (inactive) in the experiment on CAKI-1 renal. The growth with A498 renal was 95.3% (inactive); with CCRF-CEM leukemia it was 105% (inactive); with MOLT-4 leukemia, 99.9% (inactive).

Consider `NCCCCCC(=O)O`, for which the growth with SK-MEL-2 melanoma is 110% (inactive) [middle of 4 runs]; in the experiment on EKVX NSCLC, 109% (inactive) [middle of 4 runs]; with SN12C renal it was 107% (inactive) [middle of 4 runs]; in the experiment with TK-10 renal (10 µM unless noted), 115% (inactive) and 104% (inactive) and 98.9% (inactive); in the experiment with ACHN renal it was 103% (inactive) [middle of 4 runs]; with CAKI-1 renal it was 94% (inactive) [middle of 4 runs]. In addition, the growth was 101% (inactive) and 90.4% (inactive) and 108% (inactive) with CCRF-CEM leukemia; 105% (inactive) and 88.6% (inactive) and 108% (inactive) in the experiment on MOLT-4 leukemia.

Take `C#CCOC(=O)C(N)CS` (stereo unspecified): the growth with SK-MEL-2 melanoma was 115% (inactive); in the experiment with EKVX NSCLC, 92.9% (inactive); in the experiment on SN12C renal, 87.2% (inactive); in the experiment on TK-10 renal (10 µM) it was 107% (inactive); with TK-10 renal (100 µM) it was 103% (inactive) and 107% (inactive); in the experiment with ACHN renal, 98.8% (inactive). Besides, the growth with CAKI-1 renal is 99.9% (inactive); in the experiment with A498 renal, 128% (inactive); in the experiment on CCRF-CEM leukemia, 107% (inactive); with MOLT-4 leukemia it was 108% (inactive).

As for `CC(=O)Nc1ccc2oc(=O)ccc2c1`, the growth in the experiment on SK-MEL-2 melanoma was 101% (inactive); in the experiment with EKVX NSCLC it was 94.6% (inactive); with SN12C renal, 95.6% (inactive); with TK-10 renal (10 µM unless noted), 111% (inactive); in the experiment with CAKI-1 renal it was 88.1% (inactive); in the experiment with A498 renal, 89.9% (inactive). The growth was 109% (inactive) in the experiment with CCRF-CEM leukemia and 98.6% (inactive) in the experiment with MOLT-4 leukemia.

For `Cc1cc(-c2ccc(N=Nc3c(C)nn(-c4ccc(S(=O)(=O)O)cc4)c3O)c(C)c2)ccc1N=Nc1ccc(O)c(C(=O)O)c1`, the growth with SK-MEL-2 melanoma is 73% (inactive); in the experiment with EKVX NSCLC, 104% (inactive); in the experiment with SN12C renal it was 95.8% (inactive); in the experiment on TK-10 renal (10 µM unless noted) it was 141% (inactive); with ACHN renal, 98% (inactive); in the experiment on CAKI-1 renal, 100% (inactive). Moreover, the figures for the growth with A498 renal, in the experiment with CCRF-CEM leukemia and in the experiment on MOLT-4 leukemia were 120% (inactive), 99.4% (inactive) and 102% (inactive), respectively.

As to `O=C(O)c1cc(=O)[nH]c(=O)[nH]1`, the growth with SK-MEL-2 melanoma was 111% (inactive) and 65.2% (inactive); in the experiment on EKVX NSCLC, 93.6% (inactive) and 115% (inactive); in the experiment with SN12C renal it was 98.7% (inactive) and 98.5% (inactive); with TK-10 renal (10 µM unless noted), 106% (inactive) and 135% (inactive); in the experiment on ACHN renal, 94.7% (inactive) and 95.2% (inactive); with CAKI-1 renal, 94.9% (inactive) and 119% (inactive). Also, the growth with A498 renal is 94.3% (inactive) and 71.1% (inactive); with CCRF-CEM leukemia, 105% (inactive) and 74.4% (inactive); in the experiment with MOLT-4 leukemia, 98.5% (inactive) and 91.5% (inactive).

`CSc1nc(N)c(N)c(N)n1`: the growth in the experiment on SK-MEL-2 melanoma was 104% (inactive); in the experiment on EKVX NSCLC, 105% (inactive); in the experiment on SN12C renal, 99.4% (inactive); in the experiment on TK-10 renal (10 µM unless noted), 111% (inactive); with ACHN renal, 110% (inactive); with CAKI-1 renal, 97.8% (inactive). In addition, the growth in the experiment on A498 renal is 94.5% (inactive); in the experiment on CCRF-CEM leukemia, 64.7% (inactive); in the experiment on MOLT-4 leukemia, 83% (inactive).

In the case of `O=P(O)(O)OC1C(OP(=O)(O)O)C(OP(=O)(O)O)C(OP(=O)(O)O)C(OP(=O)(O)O)C1OP(=O)(O)O.[Cu+2]` (stereo unspecified), the growth with SK-MEL-2 melanoma is 92.9% (inactive); in the experiment with EKVX NSCLC it was 126% (inactive); with SN12C renal, 87.4% (inactive); in the experiment on TK-10 renal (10 µM unless noted), 118% (inactive); with ACHN renal, 99.7% (inactive); in the experiment on CAKI-1 renal, 113% (inactive). The growth in the experiment with A498 renal was 85.3% (inactive); in the experiment on CCRF-CEM leukemia, 101% (inactive); with MOLT-4 leukemia it was 98.9% (inactive).
